# Assay results reported in PubChem BioAssay (NCI).
# The panel holds about 83,000 compounds, 20% with a hit somewhere; the sample as a whole holds those more often.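 Plates (96-well) were seeded with cells, treated with compound at one concentration, and incubated for 48 hours before percent growth was determined.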 Values without a mark were called inactive. The source made the active and inactive calls. How the source made its calls: active means growth percent below 10; inactive means the rest.
# Columns and labels:
# Experiment in all cases: NCI-60 one-dose screen, 48 h (100 = growth as untreated, 0 = no growth, -100 = all killed)
# Conditions in all cases: 10 µM
# [1] = tested on: T-47D breast
# [2] = tested on: BT-549 breast
# [3] = tested on: MDA-MB-435 melanoma
# [4] = tested on: SW-620 colon
# [5] = tested on: MCF7 breast
# [6] = tested on: HCT-116 colon
# [7] = tested on: HCC-2998 colon
# [8] = tested on: KM12 colon
SMILES,growth [1],growth [2],growth [3],growth [4],growth [5],growth [6],growth [7],growth [8]
O=C(c1ccccc1)C(Nc1ccccc1)c1ccccc1 (configuration not stated),76.5%,94.4%,102%,97.6%,101%,87.1%,101%,93.4%
Cc1ccc(C)c2c1sc1nc3n[nH]c(N)c3c(=N)n12,94.1%,114%,105%,107%,103%,101%,109%,104%
CCCCCN(CCCCC)C(C)C(O)c1ccc2cc(Cl)c3ccccc3c2c1 (configuration not stated),83.8%,110%,103%,80%,90.6%,65.7%,97.6%,103%
NC(=O)C1CCCN(Cc2c[nH]c3ccccc23)C1 (configuration not stated),92.8%,105%,108%,99.5%,101%,103%,100%,102%
Cc1ccc([P+](Cc2ccc([N+](=O)[O-])cc2)(c2ccc(C)cc2)c2ccc(C)cc2)cc1,7.03% (active),17.2%,6.06% (active),45.2%,29.7%,22%,31.3%,16%
COc1cc(CSc2nc3ccc(Cl)cc3c(=O)n2Cc2ccccc2)cc(OC)c1OC,33.9%,21.7%,1.84% (active),28.7%,14.3%,20.8%,50.1%,23.7%
COc1cc2c3c(cccc3c1)C(=O)N(CCN1CCCC1)C2=O,25.3%,49.4%,14.4%,9.75% (active),3.07% (active),6.66% (active),44.4%,21.3%
Nc1nc(SCC#CCCl)c2[nH]cnc2n1,37.2%,44.8%,46.7%,40.8%,34.6%,39%,100%,60.6%
CN(C1c2ccccc2Oc2ccccc21)S(=O)(=O)c1cc(Cl)ccc1Cl,39.3%,71.9%,4.17% (active),30.3%,21.4%,31.3%,84.3%,42.8%
N#Cc1c2c([nH]c(=O)c1C(N)=O)CCCCC2,79.2%,100%,108%,101%,103%,91.8%,111%,106%
Cc1ccc2nc3[nH]c(=O)[nH]c(=O)c3c(N)c2c1,85.1%,99.8%,91.5%,97.8%,89.3%,80.6%,95.9%,91%
S=c1c2ncccc2c(-c2ccccn2)nn1Cc1ccccn1,75.5%,79.7%,100%,109%,90.7%,62%,91.9%,103%
COc1ccc(-c2nnc(SCC(=O)c3ccccc3)o2)cc1,86.3%,74.9%,101%,102%,104%,78.9%,86.1%,98.3%
CCN(CC)CCCOC(=O)Nc1ccccc1Cl,106%,111%,105%,102%,112%,113%,110%,111%
[O-]c1c[n+](-c2ccc(Cl)cc2)no1,83.5%,107%,100%,97.5%,84.9%,102%,101%,95.8%
CCCOCC(O)CNCCN (configuration not stated),103%,110%,98.5%,98.9%,97.4%,104%,131%,122%
CC(=O)c1c(O)cc2c3c1OC(C)(C)C1CCC(C)(CC31)O2 (configuration not stated),66.4%,90.8%,104%,107%,119%,86.8%,115%,94.8%
CCCCc1ccc(NC(=O)N(CCCl)N=O)cc1,112%,85.4%,92%,93%,92.7%,97.1%,117%,94.3%
CCOC(=S)Sc1ccc([N+](=O)[O-])cc1[N+](=O)[O-],83.6%,24.1%,61.7%,35.4%,65.5%,31%,101%,22.5%
O=S(=O)(NC1c2ccccc2Oc2ccccc21)c1ccccc1,82.3%,91.6%,107%,97%,91.5%,84.9%,103%,104%
CCCCCCCCCCCCCC[n+]1ccc(C)cc1,12.4%,-45% (active),-64.8% (active),-3.73% (active),0.934% (active),0.372% (active),-69.7% (active),-97.9% (active)
Cc1[nH]nc2c(=S)[nH]c(=O)[nH]c12,104%,98.1%,102%,103%,94%,105%,106%,107%
S=C(Cc1ccc(-c2ccccc2)cc1)N1CCOCC1,85.5%,96.6%,98.6%,103%,95.3%,98.6%,103%,99.3%
CCCCCCCOc1cccc(/C=C2/C(=O)N=C3SCCCN32)c1,0.89% (active),51.3%,56.4%,76.6%,29.4%,39.9%,95.8%,75.2%
COc1ccc(-c2oncc2-c2cc(OC)c3c(c2)OCO3)cc1,34.7%,2.88% (active),-35.5% (active),16.4%,18%,14.1%,56%,31.3%
Cc1cc2cc3c(=O)[nH]c(=O)cc-3n(CC(O)C(O)C(O)CO)c2cc1C (configuration not stated),95.1%,104%,104%,89.8%,101%,101%,109%,108%
O=C(OCc1ncc(-c2ccc(C(F)(F)F)cc2)c(NC2CCCCCC2)n1)c1c(F)c(F)c(F)c(F)c1F,28.3%,67.8%,57.3%,64.5%,51%,52.6%,84.2%,45.6%

SMILES,growth [1],growth [2],growth [3],growth [4],growth [5],growth [6],growth [7],growth [8]
COc1ccc(C(=O)/C=C/c2cc(-c3ccc(OC)c(OC)c3)n[nH]2)cc1OC,-7.46% (active),-60.1% (active),-33.1% (active),-48.8% (active),4.18% (active),-89.2% (active),-85.8% (active),-74.1% (active)
COc1ccccc1S(=O)(=O)Nc1ccc2c(c1)CN(C)C(=O)N2,31.4%,101%,34.2%,59.4%,21.5%,49.7%,64.4%,45%
COc1cc(-c2nc3cc(Cl)c(Cl)cc3[nH]2)ccc1OCC(=O)NN,66.9%,95%,63.6%,80.9%,73.4%,96.1%,103%,64.6%
COc1cccc2c1O/C(=C\c1ccc([N+](=O)[O-])s1)C2=O,39.6%,-14.3% (active),48.4%,-28.6% (active),42.8%,-14% (active),89.7%,18.3%
CC(=O)CS(C)(=O)=O,109%,109%,106%,102%,105%,107%,102%,114%
C=C[C@]1(C)C=C2C(=O)[C@@]3(O)OC(=O)[C@@]4(CCCC(C)(C)[C@H]34)[C@@]2(O)CC1,-52.8% (active),-93.7% (active),-90.6% (active),-42% (active),0.55% (active),-93.4% (active),-91.3% (active),8.33% (active)
Oc1ccc(Cn2cc3c(c2-c2ccccc2)CCc2cnoc2-3)cc1,78.4%,101%,72.7%,98%,105%,92.7%,102%,91.5%
COC(=O)[C@]12CC[C@@H](C)[C@H](C)[C@@H]1C1=CC[C@@H]3[C@@]4(C)CC(=O)[C@H](O)[C@@]5(C)COC(=C45)C[C@@]3(C)[C@]1(C)CC2,-37.3% (active),-61.7% (active),-27.6% (active),-60% (active),-45.8% (active),-76.2% (active),-88.1% (active),-64.1% (active)
CCc1ccc(-c2nnc(COc3ccc(-c4nc5ccccc5[nH]4)cc3OC)o2)cc1,87.9%,51.7%,56.7%,58.1%,33.5%,28.9%,81.6%,58%
O=C(Nc1cccc(F)c1)Nc1cccc(Cl)c1,76.5%,104%,89.9%,74%,87.8%,92.3%,89.9%,47.6%
O=C1/C(=C/c2ccc(O)cc2)CSc2ccc(Cl)cc21,64.8%,81.9%,71.1%,27.9%,20.5%,31.2%,94.4%,35.1%
CC(=O)N(O)c1ccc(/C=C/c2ccccc2)cc1,20.5%,43.5%,55.1%,23.3%,16.7%,19.7%,14.3%,47.9%
COc1ccc(-c2cc(/C=C3\C(=O)Nc4cc(Cl)ccc43)[nH]n2)cc1,47.8%,63.5%,-36.7% (active),19.9%,11.7%,26.2%,56.7%,19.2%
CN(C)Cc1cccs1,83.9%,96.6%,118%,108%,103%,89%,96.6%,101%
c1ccc(OCCC[P+](c2ccccc2)(c2ccccc2)c2ccccc2)cc1,13.3%,11%,0.653% (active),18.9%,4.3% (active),6.18% (active),14.3%,6.18% (active)
COc1ccc(-c2[nH]ncc2/C=C/c2cc(C(F)(F)F)[nH]c(=O)n2)cc1,75.9%,80.4%,97.8%,98.4%,91.2%,100%,103%,103%
O=C(CCCC(=O)N/N=C/c1cc(Cl)ccc1O)N/N=C\c1cc(Cl)ccc1O,24.1%,29.2%,45.1%,30.9%,14.3%,24.7%,29.2%,27.8%
Cc1ccc2c(c1)-c1cc(C)nn1-c1ccc(C#N)cc1O2,51.8%,78.5%,8.67% (active),41%,42%,27.6%,90%,56.9%
CC(C)C(C)C(N)C(=O)O (configuration not stated),102%,90.7%,105%,110%,92.9%,94.5%,101%,103%
NC1CCC(Nc2nc(NCc3ccc(-c4cccs4)nc3)c3ncn(C4CCCC4)c3n2)CC1 (configuration not stated),-22.9% (active),-27.4% (active),-53.2% (active),6.7% (active),-34% (active),0.721% (active),-43.1% (active),5.58% (active)
COCCOC(=O)NC(=O)Nc1ccc(/C(=N/O)c2ccc(Cl)cc2)cc1,62.5%,50.9%,3.81% (active),29%,14.3%,4.17% (active),-1.35% (active),11.7%
CCCCNC(=O)Oc1ccc(/C(=C(\C)c2ccc(OC)cc2)c2ccc(OCCN3CCCCC3)cc2)cc1,32.4%,52%,59.8%,40.5%,24.2%,29.4%,72.8%,45.4%
CC(C)OP(=O)(O)c1ncc(-c2ccc(C(F)(F)F)cc2)c(NC2CCCCCC2)n1,41.7%,86.6%,62.7%,54.7%,51.1%,53.1%,89.8%,48%
O=c1[nH]c(=O)n(C2C[C@@H](O)[C@@H](CO)O2)cc1F (some centres not stated),54.3%,1.4% (active),37.1%,55.9%,20.7%,16.8%,-6.77% (active),33.4%
COc1cc(C2c3cc4c(cc3C(O)C(CO)C2CO)OCO4)cc(OC)c1OC (configuration not stated),45.7%,58.7%,-53.1% (active),19.6%,17.5%,23.1%,40.9%,16.1%
CCCCCCCCCCCCCCCC(=O)N1CCN(C)CC1,74.3%,83.1%,59.8%,90%,85%,57.3%,81.8%,76.2%
Cc1ccc(C)c(S(=O)(=O)NC2c3ccccc3Oc3ccccc32)c1,72.1%,102%,107%,88.8%,90.8%,91.8%,104%,102%
